Among all 360,000 compounds or so, about 25,000 (6.9%) were called active. Not shown: some 9% with an inconclusive outcome. Calls follow the shape of the dose curve; as a rule, active = well fitted inhibition curve with a large enough effect; inconclusive = small, poorly fitted or top-dose-only effect; inactive = flat fitted curve, though single readings scatter. What follows is part of a selection rich in actives, with near analogues and random picks from the rest. Entries that show only a call come without a potency.

Luciferin 4-monooxygenase (Photinus pyralis), sequence (P08659 whole entry, looked up): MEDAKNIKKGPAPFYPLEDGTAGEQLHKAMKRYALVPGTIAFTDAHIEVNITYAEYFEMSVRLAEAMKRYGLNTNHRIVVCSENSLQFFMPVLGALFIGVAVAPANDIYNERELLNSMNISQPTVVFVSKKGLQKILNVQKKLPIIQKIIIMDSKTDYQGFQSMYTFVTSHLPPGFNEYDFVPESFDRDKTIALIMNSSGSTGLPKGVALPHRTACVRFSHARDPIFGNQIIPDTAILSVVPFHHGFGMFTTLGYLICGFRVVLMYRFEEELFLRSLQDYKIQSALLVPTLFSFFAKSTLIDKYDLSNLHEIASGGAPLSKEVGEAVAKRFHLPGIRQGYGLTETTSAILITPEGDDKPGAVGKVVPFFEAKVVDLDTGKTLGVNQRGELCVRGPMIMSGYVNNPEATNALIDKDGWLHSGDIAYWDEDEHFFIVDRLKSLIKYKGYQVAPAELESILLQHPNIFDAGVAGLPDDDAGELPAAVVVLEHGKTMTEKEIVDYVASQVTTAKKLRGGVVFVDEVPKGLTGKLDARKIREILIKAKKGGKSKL

This assay has as its target Luciferin 4-monooxygenase (Photinus pyralis) (UniProt P08659). Put plainly: qHTS profiling assay for firefly luciferase inhibitor/activator using purifed enzyme and Km concentrations of substrates (counterscreen for miR-21 project). Also: nearly all actives have a fitted effect of over 55% in size. Particulars: purified FLuc, luminescence inhibition; series mostly up to 57.5 µM. The source says: MLPCN Grant: 1 R21 NS059478-01 (miR-21 grant) Assay Provider: NCGC NCGC Assay Overview: Firefly (Photinus pyralis) luciferase is one of the most commonly used transcriptional reporters for a number of reasons. It is considered one of the more dynamically responsive reporters -that is, responsive to changes in reporter transcription - as it requires no post-translational modifications and is enzymatically active directly after protein synthesis (Wood, 1998). Additionally, the half-life of the luciferase protein is short relative to other reporter-gene products (Wood, 1995). Whereas reporters with long half-lives potentially allow for increased signal due to accumulation of reporter-gene product, once accumulated in the cell, dynamic changes in reporter-gene expression may be difficult to detect(Fan and Wood, 2007; Almond et al., 2004). It has been shown that wild-type P. pyralis luciferase has a half-life of approximately […] hours in mammalian cells (Thompson et al., 1991). Firefly luciferase reporter-gene assays are also generally considered one of the most sensitive assay types (Wood, 1995; Wood, 1998). Although light produced in a bioluminescence reaction is of lower intensity than that produced during fluorescence emission, this is offset by little to no background light inherent to luminescent assays. Thus the luciferase reporter can be expressed at much lower levels than fluorescent proteins while still providing robust signal. # However, it was initially observed, in 1991, by Thompson et al., that compounds that resemble the substrates of firefly luciferase (FLuc) can act as competitive inhibitors of the enzyme, and that these compounds, upon interaction with luciferase in the cell, can actually stabilize the protein and increase its half-life. Accumulated intracellular FLuc protein can be measured as an increase in luminescence signal, upon addition of detection reagents (which contain high concentrations of FLuc substrates) commonly used in high-throughput screening. In cell-based reporter gene assays that use FLuc as the reporter gene to quantitate the potential influence of a given compound against the target biology, this apparent increase in luminescence can mistakenly be interpreted as identification of a compound that is active against the target of interest. This is the case for the miR-21 FLuc reporter gene assay used to identify inhibitors of the miR-21 pathway (PubChem AID 2289) - compounds of interest will inhibit miR-21 biogenesis/expression or activity, and are identified by causing an increase in luminescence, due to increased FLuc translation. However, FLuc inhibitory compounds that stabilize the FLuc protein will give an identical read-out, making it difficult to distinguish compounds that are active against the target from those active against FLuc. Previous profiling work to determine the prevalence of compounds that affect FLuc enzymatic activity (PubChem AID 411) identified that ~3% of the MLSMR library (then at ~72K) inhibited FLuc. […] Since the MLSMR had grown to ~350K compounds, and since it was expected that a significant percentage of compounds found active in the miR-21 FLuc assay would be FLuc inhibitors, the library was screened for activity against FLuc using a biochemical assay of purified FLuc and KM concentrations of FLuc substrates (D-luciferin and ATP).
NCGC Assay Protocol Summary: Reagents: 50mM Tris acetate, pH 7.5; 10mM Mg acetate; 10uM D-luciferin (Sigma #L9504); 10uM ATP; 0.01% Tween-20; 0.05% BSA; 10nM P. pyralis luciferase (Sigma #L9506) Control compounds used were two known firefly luciferase inhibitors (compounds (2) and (5) in Auld et al., 2010), and DMSO. […]
Take `COc1ccc(NC(=O)C(c2ccccc2)N2Cc3ccccc3C2=O)cc1` (configuration not stated): the Potency entry is “inactive”.
In the case of `NC(=O)C1CCN(C(=O)c2cccc(NC(=O)c3nsc4ccccc34)c2)CC1`, the Potency is 12 µM (active).
Under `Cc1nc2ccc(S(=O)(=O)N(C)CC(=O)NC(C)c3ccccc3)cc2s1` (configuration not stated) stands “inactive”; under `O=C(CCS(=O)(=O)c1ccc2c(c1)NC(=O)CO2)Nc1cccc(C(F)(F)F)c1`, “inactive”.
With `Cc1oc(C)c(C(=O)NCCCC(=O)O)c1C(=O)NCCCC(=O)O`, the Potency entry is “inactive”.
Take `CCOC(=O)c1c(S(=O)(=O)N2CCCC(C(=O)NCc3ccc(F)cc3)C2)c(C)n(CC)c1C` (configuration not stated): the Potency result is “inactive”.
On to `CC(C)Cn1cnc2c1c(=O)n(CC(O)c1ccccc1)c(=O)n2CC(C)C` (configuration not stated), for which the Potency result was “inactive”.
`O=C(CCc1nc2sc3c(c2c(=O)[nH]1)CCCC3)NCC(=O)Nc1ccccc1Br`: the Potency entry is “inactive”.
In the case of `Cc1ccc(C)c(N2CCN(C(=O)CN3C(=O)COc4ccc(S(=O)(=O)N5CCCCCC5)cc43)CC2)c1`, the Potency entry is “inactive”.
Under `Cc1ccc(C(=O)NNc2ncnc3ccccc23)cc1` stands 8.49 µM (active); under `CCCC(=O)N1c2ccc(-c3csc(N)n3)cc2CC1C` (configuration not stated), 7.57 µM (active).
As for `Cc1ccc(/C=C(\C#N)C(=O)Nc2cc(C)ccc2C)cc1`, the Potency entry was “inactive”.
Consider `COc1cc(/C=N/NC(=S)Nc2cccnc2)cc(OC)c1O`, for which the Potency was 10.7 µM (active).
In the case of `Cc1cc(C(=O)N/N=C/c2ccc(N3CCOCC3)cc2)c(C)o1`, the Potency was 13.5 µM (active).
Regarding `O=C(CCS(=O)(=O)c1ccccc1)N(Cc1cccnc1)c1nc2c(F)cccc2s1`, the Potency entry is “inactive”.
With `C/C(=N\Nc1cccc(C(=O)O)c1)c1ccc2c(c1)Nc1ccccc1S2`, the Potency was 7.57 µM (active).
For `O=C(Nc1ccc2c(c1)OCO2)c1sc2cc(Cl)ccc2c1Cl`, the Potency entry was “inactive”.
As for `O=C(/C=C(O)/C=C/c1ccc(O)cc1)/C=C/c1ccc(O)cc1`, the Potency entry is “inactive”.
As to `Cc1c(C(=O)N2CCCC2)oc2c1-c1nn(CC(=O)NCc3ccc(OC(C)C)cc3)cc1CC2`, the Potency result was “inactive”.
As to `CC1=C(c2ccc(F)cc2)S(=O)(=O)N=C1N1CCC(C(=O)NCCc2ccccc2C)CC1`, the Potency result is “inactive”.
With `Cc1ccc(C(=O)Nc2ncccc2C)cc1S(=O)(=O)N1CCOCC1`, the Potency result is “inactive”.
For the molecule `NS(=O)(=O)c1ccc2nc(NC(=O)CS(=O)(=O)c3ccc(F)cc3)sc2c1`, the Potency result was “inactive”.
For `O=C(/C=C/c1ccc(F)cc1)NCCNC(=O)/C=C/c1ccc(F)cc1`, the Potency result was “inactive”.
Regarding `COc1ccc([C@H]2CC(=O)C=C(c3ccc(CO)cc3)C2)cc1`, the Potency result was “inactive”.
Regarding `Nc1ccc(-c2nnc(-c3ccccc3)o2)cc1`, the Potency was 19 µM (active).
`CCC(=O)N1CCCc2ccccc21`: the Potency entry is “inactive”.
In the case of `Cc1ccc(NC(=O)c2cccnc2C(=O)Nc2ccc(C)cc2)cc1`, the Potency result is “inactive”.
Next, `CCOC(=O)c1ccccc1NC(=O)c1nn(-c2ccc(OC)c(Cl)c2)c(=O)c2c1c1ccccc1n2C`: “inactive”.
Next, `CSc1ncccc1C(=O)Nc1nc2ccc(F)cc2s1`: 19 µM (active).
On to `O=C(c1ccc(Oc2ccc(Cl)cc2)c([N+](=O)[O-])c1)N1CCCC1`, for which the Potency entry is “inactive”.
With `O=C(Oc1ccc(-c2nnco2)cc1)c1ccc(F)c(S(=O)(=O)N2CCOCC2)c1`, the Potency result is “inactive”.
Under `Cc1ccc2oc3c(c(=O)c2c1)C(c1ccc(O)cc1)N(Cc1ccc2c(c1)OCO2)C3=O` (configuration not stated) stands “inactive”; under `COc1ccccc1CNC(=O)c1cc(=O)c2ccccc2o1`, “inactive”.
As to `O=S(=O)(Nc1cccc(-n2cnnn2)c1)c1cnc(Cl)c(Cl)c1`, the Potency entry was “inactive”.
Consider `COc1cccc(NC(=O)CS(=O)(=O)c2cn(CC(=O)N3CCOCC3)c3ccccc23)c1`, for which the Potency result was “inactive”.
Consider `CCn1c2ccccc2c2cc(CN3CCN(Cc4cccc(Cl)c4)CC3)ccc21`, for which the Potency entry was “inactive”.
Take `COc1ccc(CC(=O)N/N=C/c2cc([N+](=O)[O-])cc(Br)c2O)cc1`: the Potency result is “inactive”.
Turning to `COc1ccc(OC)c(NC(=O)c2sc3nc(C)cc(C)c3c2N)c1`, the Potency result is “inactive”.
Turning to `Cn1nnnc1SCC(=O)N1CCN(Cc2ccccc2)CC1`, the Potency entry was “inactive”.
Turning to `C=CCC(NC(=O)Cc1ccccc1)C(=O)NCCC` (configuration not stated), the Potency entry was “inactive”.
As to `O=c1c2ccccc2ncn1CCCCOc1ccccc1F`, the Potency result was “inactive”.
For `Cc1nc2ccn(Cc3cccs3)c(=O)c2cc1C(=O)NCc1ccc(Cl)cc1`, the Potency result was “inactive”.
Under `CCn1c(NC(=O)c2nn(C)cc2Br)nc2ccccc21` stands “inactive”; under `CCCNC(=O)c1ccc(Cn2c(SCC(N)=O)nc3ccccc3c2=O)cc1`, “inactive”.
`Cc1ccccc1NC(=O)NCc1ccco1`: the Potency result is “inactive”.
Take `C/C(=C\c1ccccc1)C1NC(=O)c2c(sc3c2CCCC3)N1` (configuration not stated): the Potency entry was “inactive”.
In the case of `CC(NC(=O)c1ccc(S(=O)(=O)Nc2ccccc2)cc1)c1ccc(S(N)(=O)=O)cc1` (configuration not stated), the Potency entry was “inactive”.
For the molecule `CCOC(=O)c1c(N)nn(C(=O)c2ccccc2)c1-c1ccccc1`, the Potency result is “inactive”.
Turning to `COc1ccc(N(CC(=O)Nc2cccc3ccccc23)S(C)(=O)=O)c(OC)c1`, the Potency result was “inactive”.
Under `O=C1CCC(C(=O)N2CCN(c3ccccc3Cl)CC2)CN1CC1CCCCC1` (configuration not stated) stands “inactive”.
Under `CCC1CCCCN1Cc1c(O)ccc2c(=O)c(Oc3ccccc3Cl)c(C(F)(F)F)oc12` (configuration not stated) stands “inactive”; under `COc1ccc(N2CCN(S(=O)(=O)c3ccc(-c4coc(C)n4)cc3)CC2)cc1`, “inactive”.

For the origin of these results see PubChem BioAssay AID588342 (National Center for Advancing Translational Sciences (NCATS), 2011).
